The record followed here is the supplement of paper PMC11006884.

About 6,500 targets were measured; listed, in parts, are those with a hit and a random draw of the rest. About 2% of all pairs of compound and target were hits. Values without a mark were called inactive.

Sequence of UniProt Q9NR56 (Q9NR56 whole entry, looked up): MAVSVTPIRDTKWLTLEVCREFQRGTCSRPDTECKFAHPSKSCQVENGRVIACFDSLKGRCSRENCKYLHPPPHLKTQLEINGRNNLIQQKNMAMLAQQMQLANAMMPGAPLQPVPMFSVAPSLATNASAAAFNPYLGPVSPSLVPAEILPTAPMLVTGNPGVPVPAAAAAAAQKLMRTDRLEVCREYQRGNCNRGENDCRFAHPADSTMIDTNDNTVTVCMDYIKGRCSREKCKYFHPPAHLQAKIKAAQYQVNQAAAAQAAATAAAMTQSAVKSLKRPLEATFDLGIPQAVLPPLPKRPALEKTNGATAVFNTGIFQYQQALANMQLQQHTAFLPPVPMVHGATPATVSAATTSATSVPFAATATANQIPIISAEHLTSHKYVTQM
Sequence of UniProt Q9Y6K9 (Q9Y6K9 whole entry): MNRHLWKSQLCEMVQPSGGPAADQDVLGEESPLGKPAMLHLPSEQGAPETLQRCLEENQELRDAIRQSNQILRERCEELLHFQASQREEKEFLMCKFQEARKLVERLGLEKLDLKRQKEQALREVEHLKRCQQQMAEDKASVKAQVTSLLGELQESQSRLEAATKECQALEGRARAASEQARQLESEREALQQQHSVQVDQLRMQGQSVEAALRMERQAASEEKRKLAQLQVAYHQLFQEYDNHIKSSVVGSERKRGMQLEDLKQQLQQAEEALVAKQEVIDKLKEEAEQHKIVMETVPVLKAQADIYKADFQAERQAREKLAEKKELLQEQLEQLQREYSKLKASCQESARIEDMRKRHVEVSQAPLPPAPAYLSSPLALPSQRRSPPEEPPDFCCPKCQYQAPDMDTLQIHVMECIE
Sequence of UniProt Q9NSD9 (Q9NSD9 whole entry, looked up): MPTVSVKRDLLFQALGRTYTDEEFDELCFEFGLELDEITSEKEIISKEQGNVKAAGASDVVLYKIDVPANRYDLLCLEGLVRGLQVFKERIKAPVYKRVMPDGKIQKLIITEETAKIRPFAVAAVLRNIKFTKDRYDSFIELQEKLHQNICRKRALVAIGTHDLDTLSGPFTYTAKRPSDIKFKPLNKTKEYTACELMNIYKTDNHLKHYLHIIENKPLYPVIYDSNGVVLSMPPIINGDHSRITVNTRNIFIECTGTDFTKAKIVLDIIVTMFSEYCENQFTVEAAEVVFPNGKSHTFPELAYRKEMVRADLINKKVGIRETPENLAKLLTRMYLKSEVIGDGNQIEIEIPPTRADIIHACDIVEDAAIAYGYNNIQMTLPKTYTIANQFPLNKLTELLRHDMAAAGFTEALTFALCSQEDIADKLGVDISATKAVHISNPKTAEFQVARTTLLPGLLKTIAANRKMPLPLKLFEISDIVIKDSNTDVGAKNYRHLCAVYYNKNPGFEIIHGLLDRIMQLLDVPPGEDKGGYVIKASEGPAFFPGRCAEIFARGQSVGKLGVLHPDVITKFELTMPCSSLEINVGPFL
Sequence of UniProt Q9P2E9 (Q9P2E9 whole entry, looked up): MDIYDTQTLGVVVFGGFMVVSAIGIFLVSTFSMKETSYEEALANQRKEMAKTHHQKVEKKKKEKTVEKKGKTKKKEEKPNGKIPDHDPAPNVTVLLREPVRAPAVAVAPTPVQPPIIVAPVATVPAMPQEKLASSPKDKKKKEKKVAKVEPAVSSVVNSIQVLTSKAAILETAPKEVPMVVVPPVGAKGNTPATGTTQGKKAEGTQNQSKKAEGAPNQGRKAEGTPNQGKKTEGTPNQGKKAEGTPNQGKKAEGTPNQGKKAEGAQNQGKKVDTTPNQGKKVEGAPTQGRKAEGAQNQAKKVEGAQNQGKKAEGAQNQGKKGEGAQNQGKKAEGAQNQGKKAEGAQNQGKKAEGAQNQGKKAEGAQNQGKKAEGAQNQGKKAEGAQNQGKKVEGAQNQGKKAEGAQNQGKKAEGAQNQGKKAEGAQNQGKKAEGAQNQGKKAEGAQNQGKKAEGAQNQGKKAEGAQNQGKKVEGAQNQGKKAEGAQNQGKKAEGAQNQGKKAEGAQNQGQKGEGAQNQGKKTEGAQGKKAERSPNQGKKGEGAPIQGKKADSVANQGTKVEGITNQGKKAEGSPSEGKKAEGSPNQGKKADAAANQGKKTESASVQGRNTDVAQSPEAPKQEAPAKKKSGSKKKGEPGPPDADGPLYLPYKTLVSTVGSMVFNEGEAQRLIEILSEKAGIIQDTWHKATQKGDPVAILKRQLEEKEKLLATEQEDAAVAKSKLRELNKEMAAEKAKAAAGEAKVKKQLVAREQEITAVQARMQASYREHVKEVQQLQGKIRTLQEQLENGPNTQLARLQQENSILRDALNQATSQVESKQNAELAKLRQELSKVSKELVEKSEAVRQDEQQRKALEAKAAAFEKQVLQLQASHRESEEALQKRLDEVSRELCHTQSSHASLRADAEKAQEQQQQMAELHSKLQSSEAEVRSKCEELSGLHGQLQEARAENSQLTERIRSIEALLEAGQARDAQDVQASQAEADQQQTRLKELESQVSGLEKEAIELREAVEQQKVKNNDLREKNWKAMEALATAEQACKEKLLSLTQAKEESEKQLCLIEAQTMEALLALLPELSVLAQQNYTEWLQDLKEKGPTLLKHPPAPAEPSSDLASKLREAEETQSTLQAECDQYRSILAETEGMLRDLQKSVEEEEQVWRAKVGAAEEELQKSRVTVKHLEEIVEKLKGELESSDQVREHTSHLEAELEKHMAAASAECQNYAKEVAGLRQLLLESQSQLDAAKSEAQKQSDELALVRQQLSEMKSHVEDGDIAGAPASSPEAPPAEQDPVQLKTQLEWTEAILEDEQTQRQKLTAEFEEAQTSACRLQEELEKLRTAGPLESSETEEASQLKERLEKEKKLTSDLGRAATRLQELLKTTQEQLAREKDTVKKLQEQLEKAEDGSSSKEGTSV
Sequence of UniProt Q9NUU7 (Q9NUU7 whole entry): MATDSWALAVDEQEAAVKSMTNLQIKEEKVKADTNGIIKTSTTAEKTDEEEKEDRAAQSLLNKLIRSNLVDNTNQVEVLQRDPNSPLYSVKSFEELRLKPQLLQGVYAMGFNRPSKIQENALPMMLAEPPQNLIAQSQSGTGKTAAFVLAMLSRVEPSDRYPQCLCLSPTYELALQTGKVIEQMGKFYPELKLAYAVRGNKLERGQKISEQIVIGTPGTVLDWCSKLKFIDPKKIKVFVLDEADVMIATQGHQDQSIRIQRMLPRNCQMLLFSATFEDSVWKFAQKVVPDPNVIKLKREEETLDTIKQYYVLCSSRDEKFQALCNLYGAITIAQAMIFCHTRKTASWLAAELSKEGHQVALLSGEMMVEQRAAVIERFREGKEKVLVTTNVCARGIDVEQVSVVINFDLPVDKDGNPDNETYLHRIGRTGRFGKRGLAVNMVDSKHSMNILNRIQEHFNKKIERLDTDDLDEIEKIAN
Sequence of UniProt Q9BTW9 (Q9BTW9 whole entry, looked up): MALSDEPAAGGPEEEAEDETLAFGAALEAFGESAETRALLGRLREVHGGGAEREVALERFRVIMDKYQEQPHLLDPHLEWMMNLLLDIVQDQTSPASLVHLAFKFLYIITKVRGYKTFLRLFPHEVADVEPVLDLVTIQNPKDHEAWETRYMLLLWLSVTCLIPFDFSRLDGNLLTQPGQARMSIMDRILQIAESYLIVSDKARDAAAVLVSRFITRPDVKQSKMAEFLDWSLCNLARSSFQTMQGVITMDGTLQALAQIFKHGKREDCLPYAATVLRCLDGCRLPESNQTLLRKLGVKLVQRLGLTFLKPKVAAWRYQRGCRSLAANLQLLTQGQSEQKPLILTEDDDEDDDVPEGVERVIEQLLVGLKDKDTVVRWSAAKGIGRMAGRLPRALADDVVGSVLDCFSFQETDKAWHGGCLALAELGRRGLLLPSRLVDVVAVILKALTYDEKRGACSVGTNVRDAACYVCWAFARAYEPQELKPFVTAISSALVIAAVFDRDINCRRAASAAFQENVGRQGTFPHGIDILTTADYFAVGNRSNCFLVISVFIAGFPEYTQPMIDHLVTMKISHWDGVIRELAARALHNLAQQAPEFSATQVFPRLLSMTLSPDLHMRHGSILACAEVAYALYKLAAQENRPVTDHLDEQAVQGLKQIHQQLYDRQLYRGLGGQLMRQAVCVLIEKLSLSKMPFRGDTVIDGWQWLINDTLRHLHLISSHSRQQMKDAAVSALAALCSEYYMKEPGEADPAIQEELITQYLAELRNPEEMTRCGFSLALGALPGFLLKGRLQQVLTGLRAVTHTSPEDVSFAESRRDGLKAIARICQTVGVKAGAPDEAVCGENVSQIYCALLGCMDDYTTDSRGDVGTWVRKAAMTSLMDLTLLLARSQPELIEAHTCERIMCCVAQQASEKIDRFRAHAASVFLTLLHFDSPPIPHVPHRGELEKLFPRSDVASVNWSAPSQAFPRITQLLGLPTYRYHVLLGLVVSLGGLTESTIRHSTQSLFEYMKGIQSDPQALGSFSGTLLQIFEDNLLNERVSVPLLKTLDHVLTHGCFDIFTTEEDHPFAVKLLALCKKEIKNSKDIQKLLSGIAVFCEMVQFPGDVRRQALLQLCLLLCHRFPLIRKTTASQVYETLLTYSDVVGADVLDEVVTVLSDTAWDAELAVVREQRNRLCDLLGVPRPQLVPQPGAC
Sequence of UniProt Q9UHW5 (Q9UHW5 whole entry, looked up): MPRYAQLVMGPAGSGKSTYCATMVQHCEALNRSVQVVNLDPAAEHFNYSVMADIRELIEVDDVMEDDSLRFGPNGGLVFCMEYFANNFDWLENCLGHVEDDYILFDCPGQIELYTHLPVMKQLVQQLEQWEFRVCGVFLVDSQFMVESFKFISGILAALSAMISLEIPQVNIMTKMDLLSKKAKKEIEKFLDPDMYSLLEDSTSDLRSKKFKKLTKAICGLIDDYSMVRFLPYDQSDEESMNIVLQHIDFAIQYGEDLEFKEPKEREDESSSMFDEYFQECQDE
Sequence of UniProt Q9NVP2 (Q9NVP2 whole entry, looked up): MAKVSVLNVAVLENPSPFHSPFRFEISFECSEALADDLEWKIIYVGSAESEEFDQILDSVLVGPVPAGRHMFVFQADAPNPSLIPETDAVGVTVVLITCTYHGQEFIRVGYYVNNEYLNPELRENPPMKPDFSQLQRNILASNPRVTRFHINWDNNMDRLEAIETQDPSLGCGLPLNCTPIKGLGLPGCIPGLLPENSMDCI

Compound in the assay: COC(=O)C#Cc1ccccc1 [methyl 3-phenylpropiolate]
The assay is described as follows: log2 ratio of iodoacetamide-alkyne labeling of the cysteine site, DMSO over compound (competition); higher = stronger covalent engagement of the cysteine by the compound, active = 1 or more. To be noted: 500 µM; treatment time 1 h; system: HEK293T cell lysate. The method, boiled down: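 Reporter intensities give each cysteine's log2 competition ratio as the mean of control channels over the mean of compound channels. The samples were HEK293T lysate (2 mg/mL) given vehicle or electrophile (500 µM, 1 h, ambient temperature), then iodoacetamide alkyne (1 h), followed by click coupling to sCIP-TMT reagents, pooling, trypsin digestion overnight at 37 °C, streptavidin enrichment, acid elution, Orbitrap Eclipse LC-MS/MS with FAIMS and FragPipe quantification. Duplicate channels and three replicates were run, and cysteines quantified in only one replicate were discarded.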
On to LSM7 C76 (UniProt Q9UK45), for which the “log2 ratio of iodoacetamide-alkyne labeling” value (from here on “log2 ratio”) was 0.0557.

In the case of SAMHD1 C80 (UniProt Q9Y3Z3), the “log2 ratio” value was 0.175.

Take UniProt Q9UPN4_C218: the “log2 ratio” value was 0.212.

For the target ASPSCR1 C224 (UniProt Q9BZE9), the “log2 ratio” value is 1.02 (active).

Regarding UBE2O C400 (UniProt Q9C0C9), the “log2 ratio” value is -0.416.

Consider CHORDC1 C5 (UniProt Q9UHD1), for which the “log2 ratio” value was -0.0481.

Consider RRBP1 C892 (UniProt Q9P2E9), for which the “log2 ratio” value was 0.291.

In the case of SRP68 C247 (UniProt Q9UHB9), the “log2 ratio” value was 0.197.

On to DAXX C720 (UniProt Q9UER7), for which the “log2 ratio” value was 1.35 (active).

For the target MBNL1 C27 (UniProt Q9NR56), the “log2 ratio” value is 0.203.

With COPS7A C110 (UniProt Q9UBW8), the “log2 ratio” value is 0.0698.

For UFC1 C116 (UniProt Q9Y3C8), the “log2 ratio” value is 0.115.

Turning to LANCL2 C49 (UniProt Q9NS86), the “log2 ratio” value was -0.064.

Take HECTD1 C1368 (UniProt Q9ULT8): the “log2 ratio” value is 0.751.

For TBCD C234 (UniProt Q9BTW9), the “log2 ratio” value is 0.281.

For the target UniProt Q9BYG3_C237, the “log2 ratio” value is 0.515.

As to ASPSCR1 C225 (UniProt Q9BZE9), the “log2 ratio” value is 1.02 (active).

Regarding TELO2 C367 (UniProt Q9Y4R8), the “log2 ratio” value is 0.0485.

On to NOP16 C36 (UniProt Q9Y3C1), for which the “log2 ratio” value is 1.12 (active).

Regarding MDN1 C43 (UniProt Q9NU22), the “log2 ratio” value is 1.32 (active).

Turning to MRPL44 C53 (UniProt Q9H9J2), the “log2 ratio” value was -0.0312.

For the target UniProt Q9Y678_C129, the “log2 ratio” value is 0.51.

With NFU1 C210 (UniProt Q9UMS0), the “log2 ratio” value was 1.06 (active).

For the target SMC4 C190 (UniProt Q9NTJ3), the “log2 ratio” value is 0.109.

Regarding PPAN C432 (UniProt Q9NQ55), the “log2 ratio” value is 0.73.

Regarding UBQLN4 C29 (UniProt Q9NRR5), the “log2 ratio” value was 1.12 (active).

Consider PUS7L C142 (UniProt Q9H0K6), for which the “log2 ratio” value is -0.0378.

On to UniProt Q9NUQ3_C56, for which the “log2 ratio” value was 1.97 (active).

Regarding UNK C383 (UniProt Q9C0B0), the “log2 ratio” value is 0.721.

Regarding ASF1B C178 (UniProt Q9NVP2), the “log2 ratio” value is 1.22 (active).

Turning to MDN1 C3492 (UniProt Q9NU22), the “log2 ratio” value is 0.35.

Consider DDX19A C224 (UniProt Q9NUU7), for which the “log2 ratio” value is 0.0835.

Turning to XPO4 C1149 (UniProt Q9C0E2), the “log2 ratio” value is 0.048.

On to PPME1 C386 (UniProt Q9Y570), for which the “log2 ratio” value was 1.48 (active).

As for IKBKG C347 (UniProt Q9Y6K9), the “log2 ratio” value is 0.397.

As to REXO4 C382 (UniProt Q9GZR2), the “log2 ratio” value was 1.23 (active).

Turning to GPN3 C219 (UniProt Q9UHW5), the “log2 ratio” value is 0.0998.

For UniProt Q9Y5J5_C87, the “log2 ratio” value was 0.486.

In the case of FARSB C195 (UniProt Q9NSD9), the “log2 ratio” value is 0.621.

With MDN1 C172 (UniProt Q9NU22), the “log2 ratio” value is 0.0689.
